An excerpt weighted towards active compounds, which were near 7.3% of everything screened.
HCMV antiviral – qHTS Assay for inhibitors of the human cytomegalovirus (HCMV). HFF cells, HCMV-luciferase reporter, 72 h; stronger effect = lower value. activity change, negative = inhibition, % at 57.5 µM. 4.5% of 410,000 active. AID 1259415, 2018; in the data active = activity change below about -60%; inconclusive = no clear call, values can overlap the other calls; inactive = above about -39%
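Two-dose cell screen: HFF monolayers treated with compounds and infected with luciferase-expressing HCMV at 1 PFU/cell, 72 h at 37C, then lysed for luciferase measurement.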
VACV Venus inh – qHTS for Stage-Specific Inhibitors of Vaccinia Orthopoxvirus: Venus Reporter Primary qHTS; Vaccinia virus Venus reporter expression, fluorescence; Potency, µM (doses to about 36.5 µM), usual class: inhibitors; 0.46% of 330,000 active; AID 720580, 2013; calls by dose curve; tested in A549 cells; note: nearly all actives have a fitted effect of over 30% in size
Vaccinia mCherry – qHTS for Stage-Specific Inhibitors of Vaccinia Orthopoxvirus: mCherry Reporter Primary qHTS | 0.63% of 310,000 active | Vaccinia virus mCherry reporter infection, fluorescence | AID 720579, 2013 | Potency, µM (top dose mostly 36.5 µM), actives largely listed as inhibitors; calls by dose curve; tested in A549 cells; note: nearly all actives have a fitted effect of over 35% in size
FMDV inh – High Throughput Screening for Foot and Mouth Disease Virus Antivirals | AID 1159524, 2015 | 1.2% of 410,000 active | FMDV antiviral cell-based qHTS | Potency, µM (titrated, usually from 57.9 µM), hits mostly inhibitors; calls by dose curve; tested in HEK293T cells; note: read-out not given here; nearly all actives have a fitted effect of over 45% in size
HCV inhibitor – qHTS Assay for Inhibitors of Hepatitis C Virus (HCV); AID 651820, 2012; Huh7.5.1 HCVcc-Cre infection, luciferase reporter, 44 h; 3.4% of 340,000 active; Potency, µM (highest dose often 41.8 µM), hits mostly inhibitors; active = well fitted inhibition curve with a large enough effect; inconclusive = small, poorly fitted or top-dose-only effect, or another doubt; inactive = no such curve, though single readings can be large or run the other way
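Seed cells (1,000/well) for 4 h; treat with compound and infect with HCVcc-Cre, moi about 0.5. Incubate 44 h, then detect luciferase activity.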
A number is an active result; . = inactive; ? = inconclusive; / = no result shown; + = active, no number; ! = not confirmed by another sample; [ ] = dose if it differs, or a comment.

SMILES	HCMV antiviral	VACV Venus inh	Vaccinia mCherry	FMDV inh	HCV inhibitor
CC(C)(C)c1nc(SCC(=O)Nc2nc3c(s2)CCCC3)c2ccccc2n1	-61	.	?	/	?
CCc1cc2c(=O)c(-c3ccc4c(c3)OCCO4)coc2c(CN2CCCCC2C)c1O (configuration not stated)	-62	.	.	.	6.3µM
CC(=O)c1ccc(NC(=O)CCc2c(C)nc3cc(-c4ccc(Cl)cc4)nn3c2C)cc1	.	.	.	?	/
CC(=O)c1cccc(NC(=O)N2CCCCCC2)c1	.	/	/	.	.
O=C(Nc1cc(F)ccc1F)N1C[C@H]2[C@@H](c3ccccc31)[C@H](CO)N2C(=O)c1ccccc1	.	/	/	/	/
O=[N+]([O-])c1cnccc1Nc1ccc(Cl)cc1	?	.	.	.	.
CC1CCCN(CCCNC(=O)c2cc3c(Cl)nc4ccccc4c3s2)C1 (configuration not stated)	-90.7!	?	.[7.34 µM]	.	12.6µM
CC(=O)c1cccc(NS(=O)(=O)c2ccc(N/C=C/C(=O)c3ccc(F)cc3)cc2)c1	?	.	?	?	11.2µM
CN(C)CCCNC(=S)N(Cc1cccs1)Cc1cc2cc3c(cc2[nH]c1=O)OCCO3	.	.	.	.	2.5µM
O=C(Nc1ccc(Cl)cc1C(=O)Nc1ccncc1)c1ccco1	.	/	/	.	11µM
COc1ccc(-c2nc(C(=O)NCC3CCCO3)cc3c2[nH]c2ccccc23)cc1 (configuration not stated)	?	.	?	?	3.5µM
CC1CCc2nc(NC(=O)CSc3nc4ccccc4o3)sc2C1 (configuration not stated)	-85	?	.	?	11µM
CCCCCn1c(=O)c(C(=O)NCc2ccccc2Cl)c(O)c2ccccc21	-73.7	/	/	.	.
O=C(CCc1ccccc1)NNC(=S)NC(=O)c1ccccc1	-100.8	.	.	/	.
COc1ccc(C(CC(=O)Nc2ccc(Cl)cc2F)NC(=O)C(F)(F)F)cc1 (configuration not stated)	-89	/	/	.	.
Cc1ccc(C(=O)NCCn2c(C)cc3ccccc32)cc1C	-69.2	.	.	.	/
CCN(CCCNC(=O)CSc1cc(=O)n(CC)c2ccccc12)c1ccccc1	.	.	.	.	/
COC(=O)C1=C(c2cccc(OCc3ccccc3)c2)C[C@@H]2CC[C@H]1N2C(=O)NCc1ccc(C(F)(F)F)cc1	?	?	.	.	10µM
CCOC(=O)C1(Cc2ccc(Cl)cc2)CCN(C(C)Cc2ccc(O)c(OC)c2)CC1 (configuration not stated)	-63	/	/	?	10µM
Cc1ccc(S(=O)(=O)c2nc(S(C)(=O)=O)sc2N2CCCC2)cc1	.	/	/	.	.
O=S(=O)(Nc1cc(Sc2cccc3cccnc23)c(O)c2ccccc12)c1ccccc1	-100.4	/	/	/	?
CCN(CC(O)COCc1ccc(Cl)cc1)C1CCCCC1 (configuration not stated)	.	.	.	.	?
COCc1nn2c(N)c(-c3ccccc3)cnc2c1-c1ccccc1	.	.	.	.	.
CN1C(=S)SC(/[N+]([O-])=C\c2ccccc2)C1(C)C (configuration not stated)	.	.	.	.	.
Cc1cc(C)cc(C(=O)NC(CC(N)=O)c2ccc(NCC3CC3)c([N+](=O)[O-])c2)c1 (configuration not stated)	.	.	.	.	.
SMILES	HCMV antiviral	VACV Venus inh	Vaccinia mCherry	FMDV inh	HCV inhibitor
NCC(=O)Nc1ccc(Cl)cc1C(=O)c1ccc[nH]1	-65.8	.	?	.	.
COc1ccccc1N1CCN(C(=O)CCS(=O)(=O)c2cc(Br)cc3c2N(C(=O)C2CC2)CC3)CC1	.	.	.	.	/
Cc1ccc(S(=O)(=O)n2cccc2C)cc1	.	.	.	.	.
CCOc1ccc(-n2nc3c(SCCN4CCCC4)nnc(C)c3c2C)cc1	?	.	.	?	10µM
COC(=O)C1=C(c2ccccc2OCc2ccccc2)C[C@@H]2CC[C@H]1N2C(=O)NCc1cccc(C(F)(F)F)c1	.	?	.	.	?
COc1ccc(N2CCN(C(=O)C3CCCN(S(=O)(=O)c4ccc(F)cc4)C3)CC2)cc1 (configuration not stated)	?	.	.	?	?
CCc1ccc(CNC(=O)c2ccc3c(c2)nc2n3CCCCC2)cc1	.	.	.	.	/
CCN(CC)c1cc(C)c2cc(NC(=O)c3ccc(OC)c(OC)c3)ccc2n1	-89	.	.	.	/
COc1ccc(CNC(=O)COc2ccc(Br)c(C)c2)cc1	?	.	.	.	.
NC(=O)CC(NC(=O)Cc1ccc(Br)cc1)c1ccc(N2CCN(c3ccccc3)CC2)c([N+](=O)[O-])c1 (configuration not stated)	-62	?	?	?	?
COc1ccc(NC(=O)CCOc2ccccc2C)cc1S(=O)(=O)N1CCCCC1	?	.	.	?	11µM
CCSc1nnc(-c2ccc(C)cc2)c2ccccc12	-62	?	?	.	?
COCCNC(=O)c1cnn(-c2cccc(C)c2)c1-n1cccc1	+	.	.	.	/
O=C(Nc1ccc(Cl)cc1C(=O)NCc1cccnc1)c1ccco1	.	/	/	.	?
Cc1nnc(Sc2nc3ccccc3o2)c2ccccc12	.	?	?	?	?
Cc1ccc(NC(=O)C2CCN(S(=O)(=O)c3c(C)noc3C)CC2)c(C)c1	.	.	.	.	/
COc1ccc(S(=O)(=O)NC(=O)C2(C)CCN2C(=O)CCC2CCCC2)cc1OC (configuration not stated)	.	.	.	.	/
O=C(Nc1ccccc1)Nc1ccno1	.	.	.	.	.
CC(=O)Nc1ccc(Sc2ccc([N+](=O)[O-])o2)cc1	-98	.	.	35µM	?
CCSc1nnc2c(n1)[nH]c1c(C)cccc12	?	?	?	/	31.6µM
CCOc1ccc(NC(=O)Cn2c(=O)n(-c3ccccc3)c(=O)c3ccc(C(=O)NCc4ccc5c(c4)OCO5)cc32)cc1	.	.	.	.	/
CCOc1ccccc1NC(=O)Cn1c(=O)n(-c2ccc(C)c(C)c2)c(=O)c2c(C)c(C(=O)N(C)C)sc21	.	.	.	.	/
Cc1ccc(-n2nc3c(N4CCCC(C(=O)NCc5ccc(Cl)cc5)C4)nnc(C)c3c2C)cc1 (configuration not stated)	.	.	.	.	/
O=C1C(SCCO)=C(SCCO)C(=O)c2ccccc21	-95.0	?	10µM!	10µM	10µM
Cc1nnc(N2CCC(C(=O)NCc3ccc(F)cc3)CC2)c2nn(-c3ccc(Cl)cc3)c(C)c12	-86	?	?	.	/

From PubChem BioAssay
